Screening data from PubChem BioAssay.
In the library only some 6.2% were active in any assay of this set; here they are far more common.
ATXN2 expr inh = reduces ATXN2 reporter expression in HEK-293 cells; HEK-293 ATXN2-luciferase reporter, luminescence, 24 h; Potency, µM (titrated, usually from 57 µM), actives largely listed as inhibitors; 0.72% of 360,000 active; AID 1745845; also: nearly all actives have a fitted effect of over 55% in size
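ATXN2-luciferase reporter cells (luciferase flanked by upstream and downstream ATXN2 gene portions) were treated 24 h at 37 °C with compounds at up to 57 uM. SteadyGlo luminescence gave expression; GF-AFC fluorescence gave viability.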
HT1080-NT tox = kills 2HG-producing HT-1080-NT fibrosarcoma cells; HT-1080-NT fibrosarcoma viability, CellTiter-Glo ATP luminescence, 48 h; Potency, µM (top dose mostly 46.1 µM), most hits filed as cytotoxic; 1.6% of 360,000 active;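 also: NT is the 2HG producing partner of a matched IDH1 knockdown line; nearly all actives have a fitted effect of over 55% in size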
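Luminescent CellTiter-Glo readout after 48 hours of compound exposure at 37 degrees C defined viability of HT-1080-NT cells. Activity was normalized to DMSO wells and cell-free media wells; concentration-response curves were fitted and assigned curve classes.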
ATXN viability = cell viability loss in ATXN counter-screen; Potency, µM (titrated, usually from 56.7 µM), usual class: cytotoxic; S2 cells (HEK-293 line with an ATXN2-luciferase reporter) viability, CellTiter-Fluor protease fluorescence, 24 h; 0.49% of 400,000 active; also: nearly all actives have a fitted effect of over 40% in size
KB-V1 cytotox = KB-V1 MDR subline cytotoxicity | 3.4% of 400,000 active | KB-V1 MDR cells viability, CellTiter-Glo, 72 h | Potency, µM (highest dose often 46.1 µM), most hits filed as cytotoxic; also: nearly all actives have a fitted effect of over 60% in size
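KB-V1 cells (P-gp-expressing MDR subline of KB-3-1) in phenol-red-free DMEM with 10% FBS were exposed to library compounds over a concentration series for 72 h at 37 degrees C. Viability read by CellTiter-Glo luminescence; concentration-effect curves fitted after normalization.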
HT1080 IDH1KD tx = HT-1080 IDH1 knockdown cell toxicity (counter line). HT-1080 IDH1 knockdown viability, ATP luminescence, 48 h. Potency, µM (doses to about 46.1 µM), hits mostly cytotoxic. 2% of 360,000 active. AID 686971
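IDH1KD HT-1080 cells, 750/well, RPMI + 5% FBS; compound pinned after 2 h settling; 48 h, 37 °C; CellTiter-Glo luminescence; % activity normalised to DMSO and no-cell wells; curves fitted, classed by r2 and efficacy.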
KB-3-1 cytotox = kills parental KB-3-1 adenocarcinoma cells. Potency, µM (doses to about 46.1 µM), hits mostly cytotoxic. 1.4% of 400,000 active. KB-3-1 viability, CellTiter-Glo ATP luminescence, 72 h; also: nearly all actives have a fitted effect of over 60% in size
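Luminescent ATP read-out (CellTiter-Glo) measures survival of drug-naive KB-3-1 cells after 72 h compound exposure at 37 °C. Titration series was screened from lowest to highest concentration, with DMSO vehicle plates as background controls.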
A number is an active result; – = inactive; ? = inconclusive; · = no result given; [ ] = dose if it differs, or a comment. Calls follow the shape of the dose curve; as a rule, active = well fitted curve in the direction sought with a large enough effect; inconclusive = small, poorly fitted or top-dose-only effect, or another doubt; inactive = no such curve, though single readings can be large; an effect the other way counts as inactive or inconclusive.

SMILES	ATXN2 expr inh	HT1080-NT tox	ATXN viability	KB-V1 cytotox	HT1080 IDH1KD tx	KB-3-1 cytotox
CCOC(=O)c1c(C)c(C(=O)N2CCN(c3cccc(Cl)c3)CC2)c(C)n1C	–	–	–	10µM	–	–
Cc1nc2ccc(S(=O)(=O)NC(CC(C)C)C(=O)NCc3ccc(Cl)cc3)cc2s1 (centres undefined)	–	·	?	–	·	–
CCOc1cc(N2CCOCC2)c(OCC)cc1NC(=O)COc1ncnc2ccccc12	–	–	–	16µM	–	–
CCCc1cc(=O)[nH]c(SCC(=O)c2c(N)n(C3CC3)c(=O)[nH]c2=O)n1	–	?	–	–	?	16.4µM
O=C(Nc1ccccn1)c1sc2ccccc2c1Cl	·	·	·	–	·	–
CCOC(=O)Cn1c2c(c(=N)c3ccccc31)CCC2	–	–	–	?	–	–
Cc1onc(-c2ccccc2)c1C(=O)Nc1sc2c(c1C#N)CCC(C)C2 (centres undefined)	–	13µM	–	?	–[9.24 µM]	?
CCN(CC)c1ccc(-c2nn3c(-c4cccnc4)nnc3s2)cc1	–	–	–	7.3µM	–	21µM
Cc1cccc2nc(-c3ccccn3)c(Nc3ccccc3)n12	?	·	?	6.5µM	·	–
CC(Sc1ncc(S(=O)(=O)c2ccc(C(C)C)cc2)c(N)n1)C(=O)Nc1ccccc1 (centres undefined)	?	·	–	–	·	?
CCc1nc2ccc(C(=O)N3CCN(c4ccccc4)CC3)cn2c1N(C)CCC(C)C	–	?	–	23.1µM	6.51µM	?
CN1c2ccc(Cl)cc2-c2nc(SCC(=O)NCc3ccccc3)ncc2S1(=O)=O	–	·	–	–	·	–
COc1ccc(CNC(=O)C2CCN(Cc3nc(-c4ccc(Cl)cc4)oc3C)CC2)cc1	–	·	–	–	·	–
Cc1c(N)nc(C(CC(N)=O)NCC(N)C(N)=O)nc1C(=O)NC(C(=O)NC(C)C(O)C(C)C(=O)NC(C(=O)NCCc1nc(-c2nc(C(=O)NCCCN[C@@H](C)c3ccccc3)cs2)cs1)C(C)O)C(O[C@@H]1O[C@@H](CO)[C@@H](O)[C@H](O)[C@@H]1O[C@H]1O[C@H](CO)[C@@H](O)[C@H](OC(N)=O)[C@@H]1O)c1cnc[nH]1 (some centres undefined)	·	·	–	·	·	·
COC(=O)c1cccc(NC(=O)Nc2ccc(Cl)c(Cl)c2)c1	?	?	–	15µM	?	–
Oc1ccc(NCc2ccc(OCc3ccccc3)cc2)cc1	?	23µM	?	–	?	?
COc1cc(/C=C/C(=O)c2ccc([N+](=O)[O-])o2)ccc1O	?	18µM	3.5µM	–	?	–
COc1ccc(C(=O)Nc2cccc(C(=O)N/N=C/c3ccc(OC)cc3OC)c2)cc1	11µM	–	–	–	–	–
CN(Cc1ccccc1)C(=O)c1ccc(Nc2nc(CN)cs2)nc1	–	–	?	–	–	–
COc1c(C)cc(S(=O)(=O)N2CCCC2)c(C)c1C	–	–	–	23µM	–	–
CS(=O)(=O)N1CCN(c2ccccc2NC(=O)c2cc(Br)ccc2Cl)CC1	–	–	–	–	–	?
COc1ccc(C(C)(O)c2nc(-c3ccccc3C)cs2)cc1 (centres undefined)	–	?	–	5.2µM	9.2µM	4.6µM
COc1ccc(C(C(=O)NC2CCCCC2)N(Cc2cccs2)C(=O)Cc2c[nH]c3ccccc23)cc1OC (centres undefined)	–	?	–	8.2µM	?	?
O=C(NC1CCCc2ccccc21)C1CCN(S(=O)(=O)c2ccccc2)CC1 (centres undefined)	–	–	–	?	–	–
CC(C)CC(=O)NCC1(N(C)C)CCCCC1	–	·	–	–	·	–
SMILES	ATXN2 expr inh	HT1080-NT tox	ATXN viability	KB-V1 cytotox	HT1080 IDH1KD tx	KB-3-1 cytotox
C(=C\c1ccnc2ccccc12)/c1ccc(N2CCOCC2)cc1	·	·	·	–	·	?
CCc1nc(Sc2nc(C)cc(C)n2)c2oc3ccccc3c2n1	–	?	–	16.4µM	?	?
CCn1c2ccccc2c2cc(NC(=O)COC(=O)c3cccc(S(=O)(=O)NC)c3)ccc21	15.8µM	–	–	–	–	–
COc1ccc(OC)c(Nc2sc(C(=O)c3ccccc3)c(N)c2S(=O)(=O)c2ccccc2)c1	·	·	·	–	·	–
Cc1ccc(C(C(=O)NC2CCCCC2)N(C(=O)Cc2c[nH]c3ccccc23)c2ccccc2C)o1 (centres undefined)	–	15µM	?	?	23µM	?
CC(C)(C)NC(=O)C(c1ccc(C(F)(F)F)cc1)n1c(=O)c(-c2ccco2)nc2ccccc21 (centres undefined)	·	–	·	?	?	–
O=C(COc1ccc(-n2ccnc2)cc1)Nc1cccc(Cl)c1	–	–	?	5.8µM	–	?
CCc1ccc(NC(=O)CSc2nc(=O)n(CCN(C)C)c3c2CCCC3)cc1	–	–	?	–	–	–
c1ccc(-c2nc(C3CCCCC3)no2)cc1	–	–	–	–	–	–
CCN(CC)C(=O)[C@H]1C[C@H](CC(=O)NC/C=C(\C)CCC=C(C)C)C(=O)N2CCc3c([nH]c4ccc(Cl)cc34)[C@]12C	–	–	–	–	–	?
C[C@]12CC[C@@H]3c4ccc(O)cc4CC[C@H]3[C@@H]1CC[C@@H]2OC(=O)CCC1CCCC1	–	–	–	–	–	–
COc1ccc(Cl)cc1NC(=O)CCC(=O)N1CCOc2ccccc21	–	·	–	–	·	–
Cc1cccc(C)c1NC(=O)CC12CCCN1CCC2	–	·	–	·	·	·
O=C(c1cccc(N2C(=O)C3CC=CCC3C2=O)c1)N1CCN(c2ccccc2)CC1 (centres undefined)	–	–	–	23.1µM	–	–
C=CCn1c(=S)[nH]c2sc3c(c2c1=O)CCC3	–	7.08µM	–	–	?	–
COc1ccc(OC)c(-c2cnc(OC(C)(C)C)nc2OC(C)(C)C)c1	·	?	–	?	13µM	?
